Ecoli WT expand – blocks growth of wild type E. coli BW25113; OD600 absorbance; growth inhibition, % at 100 µM; hit rate 0.15% among 98,000;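 active = growth inhibition above about 50% at one test dose, limit read from the data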;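 note: growth measured after 20 h incubation at 37 °C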
CD11b adhes inh – CD11b/CD18-fibrinogen binding inhibition | P05107+P11215 | K562 CD11b/CD18 adhesion to fibrinogen, ATPlite luminescence; Mn2+ added to activate the integrin | inhibition, % at 10 µM | hit rate 0.54% among 93,000 | AID 1497;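 active = primary inhibition of 50% or more at 10 µM, then 40% or more on retest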
CD11b adhes enh – increases human CD11b/CD18 adhesion to fibrinogen | P05107+P11215 | AID 1499 | K562 CD11b/CD18 adhesion to fibrinogen, ATPlite luminescence | activation, % at 10 µM | hit rate 0.07% among 93,000;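 active = 10 µM primary screen giving 50% or more activity, confirmed by 40% or more on retest at that dose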
Cav32 inh – inhibitors of human Cav3.2 T-type calcium channel. AID 449739. Cav3.2-expressing cells, Fluo-4 calcium fluorescence FDSS; hits give low values. B-score at 10 µM. hit rate 4% among 100,000. O95180;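 active = single-dose well whose peak fluorescence ratio is a statistical outlier from its plate by either plate-standardised score or position-corrected B-score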
Target sequence (O95180 whole entry, looked up): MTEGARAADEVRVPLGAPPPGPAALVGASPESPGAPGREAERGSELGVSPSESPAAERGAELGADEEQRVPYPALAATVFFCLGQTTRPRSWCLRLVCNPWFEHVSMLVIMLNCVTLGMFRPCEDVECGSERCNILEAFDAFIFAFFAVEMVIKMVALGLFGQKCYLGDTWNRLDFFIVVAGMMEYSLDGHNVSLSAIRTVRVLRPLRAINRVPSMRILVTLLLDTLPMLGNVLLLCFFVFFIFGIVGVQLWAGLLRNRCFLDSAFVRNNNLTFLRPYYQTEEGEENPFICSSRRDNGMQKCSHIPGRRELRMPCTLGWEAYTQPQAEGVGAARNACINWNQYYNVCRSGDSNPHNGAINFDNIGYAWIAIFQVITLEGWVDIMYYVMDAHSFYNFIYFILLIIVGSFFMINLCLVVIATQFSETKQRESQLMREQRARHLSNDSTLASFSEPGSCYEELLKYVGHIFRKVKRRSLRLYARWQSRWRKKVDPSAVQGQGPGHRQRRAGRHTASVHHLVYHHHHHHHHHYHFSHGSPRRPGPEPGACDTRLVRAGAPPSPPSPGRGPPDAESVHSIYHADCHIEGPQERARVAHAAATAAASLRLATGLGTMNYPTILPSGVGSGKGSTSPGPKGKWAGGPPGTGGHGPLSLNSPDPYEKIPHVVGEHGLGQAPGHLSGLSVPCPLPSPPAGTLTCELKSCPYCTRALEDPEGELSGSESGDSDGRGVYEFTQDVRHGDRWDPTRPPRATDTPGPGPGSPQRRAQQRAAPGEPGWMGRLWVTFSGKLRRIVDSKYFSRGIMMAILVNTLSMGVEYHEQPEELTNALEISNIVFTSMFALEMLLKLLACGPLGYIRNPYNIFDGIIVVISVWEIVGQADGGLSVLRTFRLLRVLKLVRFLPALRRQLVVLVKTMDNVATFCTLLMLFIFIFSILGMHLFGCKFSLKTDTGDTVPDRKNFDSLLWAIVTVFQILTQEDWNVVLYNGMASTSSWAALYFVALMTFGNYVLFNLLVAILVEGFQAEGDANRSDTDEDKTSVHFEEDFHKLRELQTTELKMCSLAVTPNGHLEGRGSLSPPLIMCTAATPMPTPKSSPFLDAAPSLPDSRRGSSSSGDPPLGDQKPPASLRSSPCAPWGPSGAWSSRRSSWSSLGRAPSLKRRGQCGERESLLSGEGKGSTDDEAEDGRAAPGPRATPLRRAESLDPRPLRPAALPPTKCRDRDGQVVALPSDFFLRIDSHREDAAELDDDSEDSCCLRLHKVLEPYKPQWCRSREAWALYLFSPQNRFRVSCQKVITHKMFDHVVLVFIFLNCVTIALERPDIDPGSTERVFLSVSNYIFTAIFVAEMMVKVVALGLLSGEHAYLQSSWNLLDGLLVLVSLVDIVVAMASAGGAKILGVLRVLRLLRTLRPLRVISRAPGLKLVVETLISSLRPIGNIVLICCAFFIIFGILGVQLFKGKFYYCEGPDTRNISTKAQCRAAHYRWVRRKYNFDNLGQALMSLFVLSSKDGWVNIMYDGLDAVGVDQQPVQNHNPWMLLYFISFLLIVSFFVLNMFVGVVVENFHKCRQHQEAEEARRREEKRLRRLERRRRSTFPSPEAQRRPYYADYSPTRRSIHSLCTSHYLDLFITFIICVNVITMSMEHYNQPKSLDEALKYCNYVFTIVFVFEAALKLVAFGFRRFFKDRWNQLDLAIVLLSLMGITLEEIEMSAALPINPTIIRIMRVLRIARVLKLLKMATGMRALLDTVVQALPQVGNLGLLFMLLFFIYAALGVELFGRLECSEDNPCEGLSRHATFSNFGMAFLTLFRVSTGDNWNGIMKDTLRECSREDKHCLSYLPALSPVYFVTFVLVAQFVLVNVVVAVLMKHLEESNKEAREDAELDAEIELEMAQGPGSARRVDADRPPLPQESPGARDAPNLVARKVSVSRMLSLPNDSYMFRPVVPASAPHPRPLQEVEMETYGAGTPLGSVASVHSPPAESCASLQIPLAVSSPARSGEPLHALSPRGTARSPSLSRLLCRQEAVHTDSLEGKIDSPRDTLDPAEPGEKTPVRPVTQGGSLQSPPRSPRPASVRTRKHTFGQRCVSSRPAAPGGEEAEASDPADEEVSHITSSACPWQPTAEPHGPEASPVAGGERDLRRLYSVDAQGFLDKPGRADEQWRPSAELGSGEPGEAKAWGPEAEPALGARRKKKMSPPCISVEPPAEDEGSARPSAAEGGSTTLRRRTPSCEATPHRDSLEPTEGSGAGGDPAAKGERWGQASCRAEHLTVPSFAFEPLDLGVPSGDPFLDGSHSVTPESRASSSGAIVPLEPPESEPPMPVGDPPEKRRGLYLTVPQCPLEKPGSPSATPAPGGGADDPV
* marks the source's active call; other numbers are inactive results; . = no result given. The entries come from a sample that favours hits as a whole.

SMILES | Ecoli WT expand | CD11b adhes inh | CD11b adhes enh | Cav32 inh
CCn1c(CNc2cccc(Cl)c2)nnc1SCc1ccccc1 | -1 | 6 | -1 | -1.1
CCOC(=O)C1=C(C)N=C2SCCC(=O)N2[C@@H]1/C=C/c1ccccc1 | 1 | . | . | -4.8*
CC(=O)c1ccc(N2CCC(c3cc(-c4ccc(Cl)cc4Cl)n[nH]3)CC2)c([N+](=O)[O-])c1 | -21 | . | . | -0.019
O=C(c1ccc(S(=O)(=O)Nc2ccc(F)cc2)cc1)N1CCN(C(=O)c2ccco2)CC1 | -8 | 27 | -2 | -0.21
N#Cc1nc(COc2ccc(Cl)cc2)oc1NCc1ccc2c(c1)OCO2 | -7 | -6 | 0 | -0.12
CCn1cc(/C=N\NC(=O)c2ccc3c(c2)c(C)c(C)n3Cc2ccccc2)c(C)n1 | -7 | 10 | -4 | -6.6*
COc1ccc(-c2nnn(CC(=O)N(Cc3ccccc3Cl)C(C(=O)NCC3CCCO3)c3ccco3)n2)cc1OC (centres undefined) | -15 | -13 | 3 | -1
COc1ccc(S(=O)(=O)n2nc(OC(=O)c3c(-c4ccccc4Cl)noc3C)cc2N)cc1 | -8 | . | . | -5.4*
Cc1csc(NC(=O)CCNC(=O)c2ccc([N+](=O)[O-])cc2)n1 | . | 3 | 2 | .
CCOC(=O)C1=C(CSc2nc3c(cc2C#N)CCC3)OC(N)=C(C#N)C1c1ccccc1 (centres undefined) | -2 | . | . | -5.1*
CC1CCN(C(=O)c2ccc3c(c2NCCO)C(=O)c2ccccc2C3=O)CC1 | 7 | -7 | -6 | 2
COc1ccc(CSc2nnc(Cc3sc(-c4ccccc4)nc3-c3ccccc3)o2)cc1 | -26 | -4 | -1 | -5.2*
Nc1c(C(=O)Nc2ccccc2)sc2nc3c(c(-c4ccco4)c12)CCCC3 | -2 | . | . | -2.1
COCc1cc(=O)n2[nH]c(-c3ccsc3-n3c(C)ccc3C)cc2n1 | -3 | 14 | -3 | 1.1
c1ccc(N2OCC3Cn4c(nc5ccccc54)C32)cc1 (centres undefined) | . | . | . | 0.89
CC1(c2ccccc2)CC(C)(C)N(C(=O)C2CCCO2)c2ccccc21 (centres undefined) | -14 | -14 | 1 | -4.5*
CC1CCCN(C(=O)CSCC(=O)Nc2nc(-c3cccs3)cs2)C1 (centres undefined) | 3 | 69 | -3 | -5.2*
COC(=O)c1ccc(COC(=O)c2[nH]c(C)c(C(C)=O)c2C)o1 | -4 | 76* | -8 | 0.4
Cn1cc(C(c2ccccn2)c2cn(C)c3ccccc23)c2ccccc21 | -15 | -9 | -2 | -6.6*
Cc1c(Cl)cccc1NC(=O)CNC(=O)c1ccccc1F | . | 3 | -4 | .
C=CCc1c(C)nc(SC)nc1Nc1ccccc1 | . | . | . | -4*
CC(CC1C(C#N)=C(N)SC(N)=C1C#N)c1ccccc1 (centres undefined) | 5 | 48 | -8 | .
O=C(NCCc1ccccc1)c1ccc(-c2ccccc2C(F)(F)F)o1 | . | . | . | -3.1
Cc1ccccc1-c1nc(CN2CCC(C(=O)NCc3cccnc3)CC2)c(C)o1 | -5 | 13 | -2 | 2.2
COc1ccc(CN2CCc3ccccc3C2)c(OC)c1OC | -1 | -5 | -2 | 1.1
SMILES | Ecoli WT expand | CD11b adhes inh | CD11b adhes enh | Cav32 inh
CN(C)S(=O)(=O)c1ccc(N2CCCC2)c(C(=O)NC(c2ccccc2)c2ccccc2)c1 | 1 | 18 | -4 | -4.3*
Cc1cccc(C2Nc3ccccc3C(=O)N2CCc2ccccc2)n1 (centres undefined) | -2 | -11 | -3 | -0.31
O=C(Nc1ccccc1)Nc1cccc(Cl)c1 | 29 | 14 | -2 | -1.7
O=C1CN(C(=O)c2ccc(Br)o2)C(c2ccccc2)c2cc(Br)ccc2N1 (centres undefined) | -7 | 6 | -2 | .
Cc1ccc(-c2noc(CCC(=O)NCC3CCN(Cc4cccc(C)c4)CC3)n2)cc1 | 2 | . | . | 0.036
CCn1c(=O)c(C(=O)Nc2cnccn2)c(O)c2ccccc21 | . | 3 | 0 | .
CCCCCCc1cc2cc(C(N)=O)c(=N)oc2cc1O | 17 | 44 | -8 | -11*
COc1ccc(Cc2nnc(NC(=O)c3c(-c4ccccc4)noc3C)s2)cc1 | -6 | -2 | -3 | -5.2*
CC(C)C(=O)N1CCN(c2nc(-c3ccccc3)c3c(c2C#N)CCCC3)CC1 | -12 | -18 | 3 | -5.3*
O=C(O)CCC(=O)Nc1ccc(C(=O)OC2CCCCC2)cc1 | -4 | -11 | -1 | 0.25
O=C1CC(N2CCN(c3cccc(C(F)(F)F)c3)CC2)C(=O)N1c1ccccc1F (centres undefined) | 4 | -14 | -2 | -3.2*
CCN1C(=O)c2cccc3c(S(=O)(=O)Nc4ncccc4C)ccc1c23 | 7 | -3 | 1 | 1.3
CCCCC(=O)Nc1ccc(C(=O)OC2CCCCC2)cc1 | -2 | 26 | -3 | -4*
Cc1cccc(C(=O)NC2CCN(C(=S)NCc3ccco3)CC2)c1 | -6 | . | . | 0.18
CC(C)(C)n1nnnc1C(c1cccnc1)N(Cc1ccccc1)Cc1ccco1 (centres undefined) | -8 | . | . | .
O=C(OCc1nc2ccccc2s1)c1cnccn1 | 5 | -2 | -3 | -0.065
O=C(CSc1ncnc2sc3c(c12)CCCC3)N1CCC(c2noc3ccc(F)cc23)CC1 | -15 | . | . | -2
Cc1cc(C)c(S(=O)(=O)/N=C2\C=CC(=O)C(Cl)=C2)c(C)c1 | 4 | 67* | 27 | -1.1
CC1CCCCN1C(=O)CSCC(=O)Nc1nc(-c2cccs2)cs1 (centres undefined) | -6 | . | . | -4.9*
Cc1cccc(NC(=O)CN2C(=O)COc3ccc(Cl)cc32)c1C | -13 | -4 | 3 | -5.3*
Cc1nn(-c2cccc(Cl)c2)c2nc(C(F)(F)F)[nH]c(=O)c12 | . | 102* | -8 | .
O=C(c1ccc(N2CCCCC2)c([N+](=O)[O-])c1)N(Cc1ccccc1)c1ccccn1 | -31 | . | . | -4.5*
Clc1cccc(CSc2nnc(-c3ccccn3)n2Cc2ccco2)c1 | -6 | -10 | -1 | -7.6*
COc1cc2c(cc1NC(=O)C(C)N1CCN(S(=O)(=O)c3ccc(C)c(C)c3)CC1)oc1ccccc12 (centres undefined) | -2 | -15 | 15 | -2.8
CC(C)NC(=O)[C@@H]1C[C@@]1(C)[C@@H](NC(=O)OCc1ccccc1)c1ccccc1 | . | . | . | 0.19
SMILES | Ecoli WT expand | CD11b adhes inh | CD11b adhes enh | Cav32 inh
Cc1ccccc1-c1nc(S(=O)(=O)c2ccc(Br)cc2)c(NCc2cccnc2)o1 | -11 | 16 | -2 | -2.5*
O=C(CSc1nnnn1C1CCCCC1)N1CCCC1 | -1 | 15 | -3 | 1
O=C(Nc1nc(=S)ss1)c1ccc(Cl)cc1Cl | 44 | 114* | -7 | -11*
O=C(Nc1ccc2c(c1)CCC2)c1cc(S(=O)(=O)N2CCN(c3ccccc3)CC2)ccc1Cl | -2 | -6 | 6 | -2.7
Cc1ccc(C(=O)Nc2nc(=O)n(C(=O)c3ccccc3C)s2)cc1 | -3 | -17 | 0 | -7.4*
Cc1cccc(OCCNc2cc(N3CCN(CCO)CC3)ccc2[N+](=O)[O-])c1 | . | 15 | 2 | .
c1ccc(CNc2ncnc3ccccc23)cc1 | 28 | 66* | -4 | 1.6
N=c1c2c(-c3ccccc3)c(-c3ccccc3)n(Cc3ccccc3)c2ncn1CCO | 19 | . | . | -5.2*
CCOC(=O)C1=C(C)N(CCCC(=O)O)C(=O)NC1c1ccc2ccccc2c1 (centres undefined) | . | . | . | 0.19
C[C@H]1[C@@H](OC(=O)CCC(=O)O)O[C@@H]2OC3(C)CC[C@H]4[C@H](C)CC[C@@H]1[C@@]24OO3 | . | . | . | 0.99
